Hits are enriched below; roughly 2.2% of the tested compounds scored in any of these assays.
BaF3 tox = parental Ba/F3 viability inhibition as JAK2V617F counter-screen | AID 1486 | CellTiter-Glo ATP luminescence | actives 1.1% (n = 220,000) | inhibition, % at 5.6 µM;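 active = inhibition above a per-campaign cutoff, the mean inhibition of all tested compounds plus 3 SD, cut at about 27% in these data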;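 also: 0% = DMSO wells and 100% = JAK Inhibitor I control wells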
aSyn 5UTR inh = MLPCN primary screen, SNCA 5' untranslated region | alpha-synuclein 5'UTR reporter, inhibitor activity | inhibition, % (tested at 7.5 µM) | actives 0.82% (n = 300,000) | AID 1813; in the data active = inhibition above about 60%;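 also: H4 neuroglioblastoma cells stably carrying SNCA 5'UTR luciferase fusion; 0% = DMSO wells and 100% = positive control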
IEC-6 cytotox = counter-screen for KLF5 inhibitors: cytotoxicity in IEC-6 cells. IEC-6 cytotoxicity, luminescence viability. inhibition, % at 5 µM. actives 0.78% (n = 290,000). AID 1825; in the data active = inhibition above about 22%;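 also: 0% = plate median of test compound wells and 100% = cytotoxic reference compound wells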
APP 5UTR inh = APP translation inhibition; SH-SY5Y APP 5'UTR-luciferase reporter, luminescence; inhibition, % at 2 µM; actives 0.82% (n = 190,000); AID 1285;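 active = inhibition above a set limit, derived from the sample mean plus 3 SD, cut at about 45% in these data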
KLF5 inhibitor = suppresses KLF5 promoter-driven expression | DLD-1 KLF5 promoter-luciferase reporter, luminescence | AID 1700 | actives 0.23% (n = 290,000) | inhibition, % at 5 µM;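 active = inhibition above a per-plate limit of that plate's mean compound inhibition plus 3 SD, cut at about 60% in these data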;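 also: 0% = DMSO wells and 100% = LY294002 at 200 µM; higher means less KLF5 promoter-driven luciferase light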
Ba/F3 V617F tox = lowers viability of Ba/F3 cells expressing EpoR and JAK2V617F; actives 1.1% (n = 220,000); inhibition, % at 5.6 µM; ATP luminescence;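 active = inhibition above the campaign mean plus 3 SD over all tested compounds, cut at about 24% in these data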;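 also: cytokine-independent growth of Ba/F3 cells driven by EpoR plus mutant JAK2; 0% = DMSO-treated cells and 100% = JAK inhibitor I control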
Active calls of the source: *; i = inactive; x = no result shown.

SMILES	BaF3 tox	aSyn 5UTR inh	IEC-6 cytotox	APP 5UTR inh	KLF5 inhibitor	Ba/F3 V617F tox
Cc1cc(C(=O)N/N=C2\CCCc3ccccc32)c(C)o1	7.0	-126.1	8.5	67.8*	-17.9	0.2
COc1cc(CNCc2cc(OC)ccc2OC)cc(OC)c1	x	11.8	1.8	x	-34.8	x
CCOC(=O)N1CCN(c2ncnc3c2[nH]c2ccc(F)cc23)CC1	41.7*	-6.7	8.9	-19.0	-14.3	23.2
CCCCCCCCCCCCOC(=O)C[N+](C)(C)C	11.7	14.7	-4.5	x	-8.9	8.5
O=C(CN1CCN(Cc2ccccc2)CC1)Nc1ccccc1-c1ccccc1	0.7	1.0	-4.2	-0.6	5.3	-1.2
Cc1cccc(NC(=O)C2CCN(S(=O)(=O)c3c(C)noc3C)CC2)c1	x	3.5	-8.0	x	-43.2	x
COc1ccc(CCNC(=O)c2ccc3c(c2)OCCO3)cc1	1.2	-135.3	-4.1	-29.2	-116.7	-5.0
COc1ccc(C(=O)Nc2ccc(C)cn2)c(OC)c1	5.5	115.5*	-3.5	-23.6	54.4	0.9
Cc1ccc(Nc2ncc(C(=O)NCCCN3CCN(C)CC3)c3ccccc23)cc1Cl	64.1*	3.9	13.0	10.5	2.9	65.2*
Cc1cccc2sc(NC(=O)c3cccc(S(=O)(=O)N4CCc5ccccc54)c3)nc12	1.3	-1.2	-0.5	2.4	-7.8	0.0
Nc1ncc2c(n1)CCN(c1ccc([N+](=O)[O-])cc1)C2	x	1.9	9.4	x	-140.1	x
Cc1c(NC(=O)CSc2nnc3c4ccccc4n(CCc4ccccc4)c3n2)c(=O)n(-c2ccccc2)n1C	5.7	-24.9	59.8*	-15.1	24.0	-1.3
O=C(NC1CCCCC1)C(c1ccc(O)cc1)N(CC1CCCO1)C(=O)C1COc2ccccc2O1 (configuration not stated)	7.5	9.0	4.3	0.0	-22.3	2.9
CCOCCOC(=O)c1[nH]c2c(c1C)C(=O)CC(c1cccs1)C2 (configuration not stated)	79.5*	84.6*	87.1*	92.9*	76.8*	80.5*
CCCCCC(=O)N/N=C(\C)c1ccccn1	6.8	66.6*	0.3	-2.0	-19.8	-1.4
COCC(C)N1CCC(Oc2cccc(C(=O)NCCc3ccccc3)c2)CC1 (configuration not stated)	x	-71.8	-5.3	x	-109.3	x
Cc1onc(-c2ccccc2Cl)c1C(=O)OCN1C(=O)c2ccccc2C1=O	95.2*	3.2	6.1	-1.1	-30.5	4.2
CCCCn1cnc2c(oc3ccccc32)c1=O	x	-120.9	2.4	x	-82.3	x
COC(=O)c1ccc2nc(Nc3nc4c(F)cc(F)cc4s3)sc2c1	6.5	-11.7	10.5	4.0	91.8*	2.1
O=C(Nc1ccccc1Sc1ccccc1)C1CCCO1 (configuration not stated)	2.0	15.4	-1.7	48.7*	-4.8	-1.6
N#C/C(=C\c1ccc(OCc2ccc(C(=O)O)cc2)cc1)C(=O)N1CCOCC1	8.3	93.0*	-0.4	55.8*	40.1	1.7
C#CC1(O)CC(C)N(C)C(C)C1 (configuration not stated)	2.1	20.1	2.0	-8.1	-9.1	0.5
O=[N+]([O-])c1ccc(Sc2cccc[n+]2[O-])c2nonc12	104.8*	84.8*	100.1*	x	12.5	99.0*
COc1ccc2oc(=O)c(-c3csc(Nc4ccc(O)cc4)n3)cc2c1	28.0*	-69.6	5.2	7.5	-51.9	60.0*
CCCCC(CCC(=O)Nc1ccn(-c2ccccc2)n1)C(=O)O (configuration not stated)	63.1*	-2.3	8.4	x	9.6	-2.9
SMILES	BaF3 tox	aSyn 5UTR inh	IEC-6 cytotox	APP 5UTR inh	KLF5 inhibitor	Ba/F3 V617F tox
CC(=O)OCCCNc1cc(Sc2ccc(Cl)cc2)c2nonc2c1[N+](=O)[O-]	2.4	8.5	-15.1	51.3*	8.6	-2.0
O=C(CC(C(=O)N1CCc2ccccc21)n1ccnc1)NCC1CCCO1 (configuration not stated)	94.8*	7.5	-0.2	-9.6	-29.6	0.8
O=C(c1ccc(CS(=O)c2ccccc2Cl)o1)N1CCOCC1 (configuration not stated)	x	12.7	-3.8	x	-3.1	x
COC(=O)c1ccc(N=NN2CCCCC2)cc1	10.6	-101.7	1.9	-150.7	-53.0	0.7
O=C(CCNC(=O)c1ccccc1Cl)Nc1cc(S(=O)(=O)N2CCOCC2)ccc1N1CCCC1	-2.6	2.3	-2.7	x	-20.1	-5.2
CNS(=O)(=O)c1cc2c3c(cccc3c1)C(=O)NC2=O	3.7	71.1*	1.8	3.5	11.0	-1.2
Cn1cc(C(=O)N/N=C/C(Br)=C\c2ccccc2)ccc1=O	4.2	-83.0	4.6	0.5	0.2	1.2
CCOC(=O)C1CCCN(C(=O)c2ccc(-c3ccc([N+](=O)[O-])cc3)o2)C1 (configuration not stated)	x	-19.3	x	x	x	x
CCC(C)c1ccc(NC(=O)N2CCOCC2)cc1 (configuration not stated)	x	-101.6	3.4	x	-82.9	x
O=C(/C=C(/c1ccc(Cl)cc1)n1cncn1)c1ccccc1	2.0	-62.3	0.4	-18.3	-12.9	-0.5
N#C/C(=C\c1ccc([N+](=O)[O-])o1)c1nc2ccccc2[nH]1	1.2	-2.4	4.3	96.7*	-7.4	-3.7
Cc1cccc(C)c1NC(=O)COC(=O)c1cccc2c1C(=O)c1ccccc1C2=O	-0.2	67.9*	-3.2	-15.9	-6.4	-2.9
CC1(C)CC(=O)N(c2cccc(C(F)(F)F)c2)C(=O)C1	x	-12.0	0.3	x	-37.7	x
N/C(=N\OC(=O)c1ccc([N+](=O)[O-])cc1)c1cccnc1	2.0	-91.8	2.8	-24.6	-32.0	-3.5
C/C(=C\C(=O)c1ccc(Br)cc1)NNC(=O)c1ccccc1	x	-22.0	x	x	x	x
O=C1C2CCCN2C(c2ccccc2)N1c1ccc(F)cc1 (configuration not stated)	4.4	-2.6	-0.4	-8.0	1.2	-3.5
Fc1ccccc1/C=N/NC(=S)Nc1ccc(Cl)cc1Cl	10.2	47.0	3.3	93.8*	5.8	4.5
Cc1c(C(=O)OCC(=O)Nc2ccc3c(c2)OCO3)cccc1[N+](=O)[O-]	3.8	-7.3	-6.3	-0.7	-23.2	0.8
O=C(CC12CC3CC(CC(C3)C1)C2)NC(=S)NCc1ccco1	5.2	43.5	0.1	-10.6	-8.9	-2.9
Cc1cc(OCC(O)CN2CCc3ccccc3C2)ccc1Cl (configuration not stated)	x	-1.0	-4.2	x	-14.5	x
O=C(C[N+]1(CC#Cc2ccccc2)CCCCC1)c1ccc(Cl)cc1	37.6*	-2.8	9.0	-2.2	-9.6	-0.1
Cc1cc([N+](=O)[O-])ccc1-c1ccc(C2Nc3ccccc3C(=O)N2O)o1 (configuration not stated)	7.8	82.6*	7.2	53.5*	-11.9	1.7
O=C(CCN1C(=O)/C(=C/c2ccc3c(c2)OCO3)SC1=S)Nc1ccc(C(=O)O)cc1	x	-6.8	-5.4	x	-5.4	x
CCCc1sc(N/N=C/c2ccccn2)nc1-c1ccc(Br)cc1	12.6	81.8*	1.8	-104.5	-0.9	5.4

Screens as filed in PubChem.
